Data as given in PubChem BioAssay AID1863 (Southern Research Specialized Biocontainment Screening …, 2009).
Out of some 300,000 compounds screened, about 480 (0.16%) were called active.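 How the source made its calls: active means inhibition over 29.93%, a cutoff 3 SD above the screen mean, later confirmed by dose response; inconclusive means inhibition over 29.93% but no dose response follow-up; inactive means inhibition at most 29.93% or unconfirmed.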 Only a sample is shown. Measured potencies and affinities stand elsewhere.

Assay: inhibitors of PhoP regulon expression, primary screen, Salmonella Typhimurium, GFP reporter (AID 1863);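 further: 0% = low Mg2+ inducing control and 100% = high Mg2+ repressing control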
Conditions: S. Typhimurium PhoP-regulated promoter GFP reporter, 4 h; at 50 µM; stronger effect = higher value

inhibition, inactive:
Cc1ccc(SC2=C(Sc3ccc(C)cc3)C(=O)c3ccccc3C2=O)cc1 4.97%, O=S1(=O)N=C(SCCO)c2ccccc21 -8.43%, CCn1c(SCC(=O)NCCc2ccccc2)nc2c([nH]c3ccccc32)c1=O -1.21%, CCCc1nc2ccc(NC(=O)NCCC(=O)OCC)cc2c(=O)n1Cc1cccc(Cl)c1 6.26%, O=C(NOC(=O)c1ccccc1F)c1ccc(OC(F)F)cc1 -1.76%, CCCCOC(=O)Cn1c(=O)n(CC(=O)OCCCC)c2ccccc21 1.46%, CCOC(=O)Cn1c(=N)n(CCOc2cccc(C)c2)c2ccccc21 -6.78%, O=C(O)Cn1c(COc2ccc(Cl)cc2)nc2ccccc21 -9.39%, CCCCOC(=O)Cn1c2ccc(OC)cc2c2nc3ccccc3nc21 -30.4%, CCCCc1n(CC(=O)c2ccc(Cl)cc2)c2ccccc2[n+]1C 7.69%, CCCCCOC(=O)Cn1c(=O)oc2ccc(C)cc21 8.75%, CCCCCCCCCCOC(=O)Cn1c(COc2ccccc2C)[n+](C)c2ccccc21 13.3%, Cn1c(COc2ccccc2O)[n+](C)c2ccccc21 19.1%, Cc1onc(-c2c(Cl)cccc2Cl)c1C(=O)Nc1ccc2c(c1)OCO2 5.51%, CN1CCN(NC(=S)NC2CCCCC2)CC1 2.99%, CC1(c2ccncc2)Nc2ccccc2-c2nc3ccccc3n21 (stereo unspecified) 4.56%, CC1CCCCC1NC(=O)CNC(=O)c1cccs1 (stereo unspecified) 0.65%, COC(=O)c1cc(OC)c(OC)cc1NC(=S)N1CCN(Cc2ccccc2)CC1 -2.33%, CCN(Cc1ccccc1)Cc1ccc(OCc2ccccc2)cc1 -0.23%, CC(=O)c1ccc(OCc2cc(C(=O)N3CCN4CCCC4C3)no2)cc1 (stereo unspecified) -1.66%, CCCCOC(=O)Cn1c(=O)oc2ccc(C)cc21 1.86%, CCCCOC(=O)Cn1c(=N)n(CCC)c2ccccc21 8.26%, CCCCCCOc1ccc(C(=O)O)cc1 -7.54%, CCCCCOC(=O)Cn1c(=O)oc2ccccc21 5.08%, CCN(CC)CCN1C(=O)c2ccccc2NC1c1cccc(F)c1 (stereo unspecified) -1.91%, CCN(c1ccc(NC(=O)COC(=O)/C=C/c2cccs2)cc1)C(C)C 1.21%, CCOc1ccc(S(=O)(=O)N(CCO)CCO)cc1-c1nc2c(C(C)(C)C)nn(C)c2c(=O)[nH]1 6.61%, OCCNCCCOc1ccc(Cl)cc1Br 9.05%, COCCCNCCCOc1ccc(Cl)cc1Br 16.4%, CCc1cc(OCCCCNCc2ccccc2)ccc1Cl -6.28%, Cc1cc(Br)ccc1OCCNCc1ccccc1 5.75%, Clc1ccc(OCCCNCc2ccccc2)c2ccccc12 13.7%, COCCNCCCOc1ccc(Br)cc1Cl 2.25%, O=C(COC(=O)c1ccncc1)NCc1ccccc1 -7.25%, CN(CC(=O)Nc1ccc(OC(F)(F)F)cc1)C1CCCCC1 9.36%, COc1cccc(NC(=O)CN(C)C(=O)c2ccc(-c3ccccc3Cl)o2)c1 -0.25%, COCc1cc(=O)[nH]c(-c2ccccc2)n1 9.5%, COc1ccc(/C=C2/SC(=O)N(CCC(=O)Nc3ccc(C)cc3)C2=O)cc1OC 1.5%, Clc1ccc(OCCn2ccnc2)c(Cl)c1 26.6%, c1ccc2cc(OCCCn3ccnc3)ccc2c1 -2%, Clc1ccccc1OCCCn1ccnc1 2.45%, Clc1ccccc1OCCn1ccnc1 21.2%, COc1ccc(Cc2noc(CN(C)CC3CCN(Cc4ccccc4)CC3)n2)cc1OC 0.81%, N#CCCN(C(=O)CSc1nc2nc(-c3cccs3)cc(C(F)(F)F)c2c(=O)[nH]1)c1ccccc1 -5.71%, CC(C)C(=O)NC(=S)Nc1ccccn1 1.05%, COc1ccc(-c2cc(C(=O)Nc3c(C)n(C)n(-c4ccccc4)c3=O)c3ccccc3n2)cc1 6.3%, O=C(O)CNC(=O)c1ccc(NC(=O)/C(=C/c2cccc([N+](=O)[O-])c2)NC(=O)c2ccco2)cc1 1.55%, Cc1ccc(Nc2nc(N)c3ccccc3n2)cc1C -7.22%, COc1cc2nc(Nc3ccc(C)c(Cl)c3)nc(N)c2cc1OC -5.89%, CCOC(=O)N1CCN(C(=O)c2ccc(C)c(S(=O)(=O)Nc3cccc(C)c3C)c2)CC1 -9.54%, Cc1nc(SC(C(=O)c2ccccc2)c2ccccc2)nc2ccccc12 (stereo unspecified) 5.08%, O=Cc1c(N2CCC3(CC2)OCCO3)nc2ccccn2c1=O -5.94%, COc1cccc2c(N/N=C/c3ccccc3)cc(C)nc12 -2.56%, COc1ccc(/C=N/Nc2cc(C)nc3ccc(Br)cc23)cc1 -2.21%, Cc1cc(N/N=C/c2ccc(N(C)C)cc2)c2ccccc2n1 5.73%, Cc1cc(N/N=C/c2ccc(O)cc2)c2cccc(C)c2n1 -15.4%, Cc1ccccc1NC(=O)NC1(C(=O)NCC2CCCO2)CCCCC1 (stereo unspecified) -0.07%, CC1CCCC(C)N1/N=C/c1ccccc1Br (stereo unspecified) -3.03%, CC1CCCC(C)N1/N=C/c1cccc(Br)c1 (stereo unspecified) -2.2%, CC1(C)NC(=O)N(CC(O)CN(c2ccccc2)S(=O)(=O)c2ccccc2)C1=O (stereo unspecified) -1.71%, Cc1ccc(C(=O)N/C(=C\c2ccco2)C(=O)NCc2cccnc2)cc1 2%, CC1(C)C(=O)Nc2ccccc2N1C(=O)Cn1ncc(Cl)c(Cl)c1=O 1.69%, O=C(Nc1cc(N2CCCCC2)ncn1)c1ccccc1 1.2%, COc1ccc(CCNC(=O)c2cc(COc3c(F)cccc3F)on2)c(OC)c1 6.23%, O=C(NC1CCCc2ccccc21)c1ccc([N+](=O)[O-])cc1 (stereo unspecified) -2.23%, O=[N+]([O-])c1ccccc1CNC1CCCc2ccccc21 (stereo unspecified) -9.02%
